# Laboratory results as given in PubChem BioAssay AID1220 (Sanford-Burnham Center for Chemical Genomics, 2008).
# Out of some 190,000 compounds screened, about 1,300 (0.68%) were called active. Rule as the data show it: active = inhibition above about 50%; inactive = the rest. Shown is part of a subset that was picked to be rich in actives.
# Target: Mannose-6-phosphate isomerase (Homo sapiens) (UniProt P34949)
# Test: human PMI inhibitors, high substrate, primary screen, biochemical, fluorescence intensity, high mannose 6-phosphate (AID 1220)
# Conditions: recombinant PMI enzyme, coupled fluorescence intensity; at 20 µM; hits give high values
# Sequence of Mannose-6-phosphate isomerase (Homo sapiens) (P34949 whole entry, looked up): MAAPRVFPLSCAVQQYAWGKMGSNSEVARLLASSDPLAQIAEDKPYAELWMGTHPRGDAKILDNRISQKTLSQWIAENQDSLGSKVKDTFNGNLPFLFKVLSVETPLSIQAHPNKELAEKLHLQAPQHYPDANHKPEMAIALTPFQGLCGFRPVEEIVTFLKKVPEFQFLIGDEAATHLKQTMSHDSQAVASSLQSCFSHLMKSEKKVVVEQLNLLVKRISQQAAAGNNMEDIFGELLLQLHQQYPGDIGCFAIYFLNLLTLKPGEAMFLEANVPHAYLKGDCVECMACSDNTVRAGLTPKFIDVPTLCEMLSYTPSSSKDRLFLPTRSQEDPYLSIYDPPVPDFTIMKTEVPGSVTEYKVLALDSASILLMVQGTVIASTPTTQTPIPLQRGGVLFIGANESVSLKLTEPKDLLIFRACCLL
row,SMILES,inhibition
1,COCc1cc(CN2CCCC2)c(O)c2ncccc12,35.4% (inactive)
2,CC(C)NC1=C(Cl)C(=O)c2ccccc2C1=O,-32% (inactive)
3,COc1ccc(C(O)c2nccn2C)cc1 (centres undefined),9.1% (inactive)
4,CCOC(=O)C1=C(c2ccccc2)OC(N)=C(C#N)C1c1cccnc1 (centres undefined),11.6% (inactive)
5,CSc1ccc(/C=N/NC(=O)CN2CCN(Cc3ccccc3Cl)CC2)cc1,0.4% (inactive)
6,Cc1ccc(OCC(=O)c2cc(C)n(Cc3cccs3)c2C)c([N+](=O)[O-])n1,26.4% (inactive)
7,Cc1ccccc1CN(C)CC(=O)Nc1c(C)cccc1C(C)C,0.5% (inactive)
8,O=C(O)c1cccc(NS(=O)(=O)c2ccc(C3CCCCC3)cc2)c1,-7% (inactive)
9,COc1ccc(NC(=S)Nc2ccccc2)cn1,8.5% (inactive)
10,Nc1nc(-c2ccc(-c3ccccc3)cc2)cs1,-2.8% (inactive)
11,CCc1n[nH]c(=S)n1/N=C/c1cc(Br)c(OC)cc1OC,-2.2% (inactive)
12,Cc1ccc(-c2cc(C)nc3nc(N)nn23)cc1,4.6% (inactive)
13,COc1ccc(CNC(=O)C(OC(=O)c2nsc(Cl)c2Cl)C(C)C)cc1 (centres undefined),14.4% (inactive)
14,Cc1ccc2nc(-c3cccnc3)c(Nc3ccccc3C)n2c1,4.7% (inactive)
15,CN(C)N1C(N)=C(C#N)C(c2ccccc2)C2=C1CCCC2=O (centres undefined),42.1% (inactive)
16,Clc1ccccc1Cc1noc(CN2CCCCC2CCc2ccccn2)n1 (centres undefined),16.4% (inactive)
17,COc1ccc(OC)c(-c2c3cc(O)c(=O)cc-3oc3cc(O)c(O)cc23)c1,55.4% (active)
18,O=C(Cn1nc(C(F)(F)F)c2c1CCC2)N1CCN(c2ccccc2)CC1,9.9% (inactive)
19,CSc1sc(C)cc1C1C(C#N)=C(N)N(c2cccnc2)C2=C1C(=O)CCC2 (centres undefined),13.3% (inactive)
20,CC(C)CN(Cc1c(O)ccc2c3c(c(=O)oc12)CCC3)CC(C)C,10% (inactive)
21,CCOC(=O)c1c(-c2ccco2)csc1N,57.9% (active)
22,O=C(Nc1cccc(NC(=O)c2cccs2)c1)c1cccnc1,50.8% (active)

row,SMILES,inhibition
1,COc1ccc(Oc2ccccc2C#N)cc1,4.7% (inactive)
2,Cc1nn(-c2ccccn2)c2c1-c1nc(N3CCOCC3)ncc1CC2,57.5% (active)
3,COC(=O)c1sccc1NC(=S)Nc1cc(OC)ccc1OC,41.2% (inactive)
4,O=C(O)C1CC=CCC1C(=O)NCCc1csc(-c2ccccc2)n1 (centres undefined),-17.1% (inactive)
5,Cn1c(SCC(=O)N/N=C/c2ccco2)nc2ccccc21,3.4% (inactive)
6,Cc1c(Cl)cccc1NC(=O)CSc1nnc(CCNC(=O)OC(C)(C)C)o1,3.7% (inactive)
7,CC(C)(C)NC(=O)C(c1ccncc1)N(C(=O)Cn1nnc(-c2ccc(F)cc2)n1)c1ccccc1F (centres undefined),1.9% (inactive)
8,COc1cccc(NC(=S)N(Cc2ccc(Cl)cc2)Cc2ccc(C(=O)O)cc2)c1,-30.6% (inactive)
9,COC(=O)c1ccc(/C=N/NC(=O)CNc2cccc(C)c2)cc1,9.8% (inactive)
10,CCn1c(SCC(=O)Nc2cc(OC)c(OC)c(OC)c2)nnc1-c1cccs1,0.1% (inactive)
11,O=C(CCNc1ccc(Br)cc1)c1cccc([N+](=O)[O-])c1,40.5% (inactive)
12,CC1(C)CC2CC(C)(CN2Cc2c(O)ccc3ccccc23)C1 (centres undefined),66.3% (active)
13,Oc1c(Cl)cc(Cl)cc1/C=N/c1nccs1,-2.8% (inactive)
14,CCCCn1c2nc3ccccc3nc2c2c(=O)n(CCC)cnc21,7.3% (inactive)
15,Cn1cc(C2N3CC4(C)CN2CC(C)(C3)C4=O)c2ccccc21 (centres undefined),4.5% (inactive)
16,CCOC(=O)c1ccc(Cn2cnc3ccccc3c2=O)cc1,11.7% (inactive)
17,CC(C)C(NC(=O)c1ccccc1Cl)C(=O)OCc1nc2scc(-c3ccccc3Cl)c2c(=O)[nH]1 (centres undefined),-15.4% (inactive)
18,CCN(CC)C(=O)CSc1nc(O)c(Cc2ccccc2)c(=O)n1-c1ccccc1,-5.3% (inactive)
19,Fc1ccc(NC(=S)N/N=C/c2ccc(F)c(F)c2)c(F)c1,-6.4% (inactive)
20,CCOC(=O)/C(C#N)=C1/C=CN(Cc2ccccc2)C=N1,1.1% (inactive)
21,Cc1cc(C)c(S(=O)(=O)Nc2ccc(O)c(Sc3ncn[nH]3)c2)c(C)c1,13.7% (inactive)
22,Cc1ccc2[nH]c(=O)c(C(c3nnnn3C3CCCC3)N3CCCc4ccccc43)cc2c1 (centres undefined),61.4% (active)

row,SMILES,inhibition
1,CCC(=O)Nc1cc2[nH]c(=O)cc(C)c2cc1C,54.6% (active)
2,O=C(O)c1ccc(CSCc2ccco2)cc1,4.1% (inactive)
3,CN(C)S(=O)(=O)c1cccc(NC(=O)c2ccc(N3CCOCC3)c([N+](=O)[O-])c2)c1,8.9% (inactive)
4,C=CCNC(=O)CN(c1ccccc1OCC)S(=O)(=O)c1ccc(C)cc1,9.1% (inactive)
5,N#C/C(=C\c1cn(Cc2ccccc2)c2ccccc12)C(=O)NCc1ccco1,15.2% (inactive)
6,CCCN1C(=O)/C(=C\C=C2/Sc3ccccc3N2CCO)SC1=S,10.5% (inactive)
7,O=C(NCc1ccc(Cl)cc1)C(=O)NCC(c1cccnc1)N1CCN(c2ccc(F)cc2)CC1 (centres undefined),2.5% (inactive)
8,CCOC(=O)C1=C(C)N(C)C(=O)NC1c1c(C)nn(-c2ccccc2)c1C (centres undefined),1.3% (inactive)
9,CN(C)c1nc(N)nc(-c2nc3ccccc3s2)n1,6.8% (inactive)
10,Cc1cc(C(=O)Nc2sc3c(c2C#N)CCC(C)C3)cs1 (centres undefined),-2.5% (inactive)
11,COc1ccc(N=Cc2oc3ccc4ccccc4c3c2O)cc1,13.8% (inactive)
12,O=C(Nc1ccc2c(c1)OCO2)Nc1ccc2c(c1)OCO2,15.8% (inactive)
13,COc1cc(Br)cc(C=Nc2cccc(C(F)(F)F)c2)c1O,15.9% (inactive)
14,CCOC(=O)c1ccc(CC(=O)c2ccc(O)cc2O)o1,-31.2% (inactive)
15,COc1ccc(Cc2n[nH]c(=S)n2C)cc1Br,0.8% (inactive)
16,Cc1cccc(N=C2NC(=O)c3cc([N+](=O)[O-])ccc32)c1,0.2% (inactive)
17,O=C(Cn1cncn1)NCCC(c1ccccc1)c1ccccc1,5.2% (inactive)
18,O=C(CCn1c(=O)sc2ccccc21)Nc1nccs1,4.8% (inactive)
19,COc1ccc(NC(=S)NCCN2CCOCC2)cc1,-3.1% (inactive)
20,Cc1cc(-c2[nH]nc3c2C(c2ccc(Cl)cc2)C(C#N)=C(N)O3)c(C)s1 (centres undefined),26.2% (inactive)
